Reference: the supplement of paper PMC12645437, “Orthogonal IMiD-Degron Pairs Induce Selective Protein Degradation in Cells” (ACS Chemical Biology, 2025)
In all, about 8,300 sequences were measured (“log2 fold change of degron read counts, EGFP-low vs EGFP+ sorted cells (limma voom), compound-induced degradation”: median about -1.1, highest 2% from about 3.2 on). What follows is part of a selection rich in the highest values, with near analogues and random picks from the rest.

T1: CRBN, Q96SW2
T1 chain: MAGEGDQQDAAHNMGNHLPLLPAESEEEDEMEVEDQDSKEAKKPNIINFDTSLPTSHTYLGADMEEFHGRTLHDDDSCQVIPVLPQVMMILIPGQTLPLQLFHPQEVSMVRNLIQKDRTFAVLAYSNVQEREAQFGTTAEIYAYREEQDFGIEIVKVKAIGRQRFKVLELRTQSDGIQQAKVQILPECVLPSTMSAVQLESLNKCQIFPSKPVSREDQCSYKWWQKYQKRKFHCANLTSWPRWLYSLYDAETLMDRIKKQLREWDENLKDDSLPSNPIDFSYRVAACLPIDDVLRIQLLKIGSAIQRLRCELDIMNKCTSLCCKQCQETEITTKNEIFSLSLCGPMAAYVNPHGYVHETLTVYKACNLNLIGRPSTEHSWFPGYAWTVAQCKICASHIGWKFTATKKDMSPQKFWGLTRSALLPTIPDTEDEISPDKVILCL

B1: 46F_47K_49E_50I_52G_53A_54Q_55F_67L_, Q9UKT9 (peptide)
chain: FKCEICGAQFTQKGNLLRHIKL
B2: 46F_47V_49E_50I_52G_53A_54Q_55F_67L_, Q9UKT9 (peptide)
chain: FVCEICGAQFTQKGNLLRHIKL
B3: 46F_47C_49E_50I_52G_53A_54Q_55F_67L_, Q9UKT9 (peptide)
chain: FCCEICGAQFTQKGNLLRHIKL
B4: 46F_47G_49E_50I_52G_53A_54Q_55F_67L_, Q9UKT9 (peptide)
chain: FGCEICGAQFTQKGNLLRHIKL
B5: 46F_47A_49E_50I_52G_53A_54Q_55F_67L_, Q9UKT9 (peptide)
chain: FACEICGAQFTQKGNLLRHIKL
B6: 46F_47N_49E_50I_52G_53A_54Q_55F_67L_, Q9UKT9 (peptide)
chain: FNCEICGAQFTQKGNLLRHIKL
B7: 46F_47T_49D_50Q_52G_53A_54S_55F_67L_, Q9UKT9 (peptide)
chain: FTCDQCGASFTQKGNLLRHIKL
B8: 46F_47R_49E_50I_52G_53R_54A_55F_67L_, Q9UKT9 (peptide)
chain: FRCEICGRAFTQKGNLLRHIKL
B9: 46L_47W_49N_50Q_52G_53F_54L_55C_67L_, Q9UKT9 (peptide)
chain: LWCNQCGFLCTQKGNLLRHIKL
B10: 46L_47Q_49E_50I_52G_53F_54A_55C_67L_, Q9UKT9 (peptide)
chain: LQCEICGFACTQKGNLLRHIKL
B11: 46L_47S_49E_50I_52G_53F_54A_55C_67L_, Q9UKT9 (peptide)
chain: LSCEICGFACTQKGNLLRHIKL
B12: 46L_47A_49E_50I_52G_53F_54A_55C_67L_, Q9UKT9 (peptide)
chain: LACEICGFACTQKGNLLRHIKL
B13: 46L_47Y_49E_50I_52G_53F_54A_55C_67L_, Q9UKT9 (peptide)
chain: LYCEICGFACTQKGNLLRHIKL
B14: 46L_47W_49E_50I_52G_53F_54A_55C_67L_, Q9UKT9 (peptide)
chain: LWCEICGFACTQKGNLLRHIKL
B15: 46L_47E_49E_50I_52G_53F_54A_55C_67L_, Q9UKT9 (peptide)
chain: LECEICGFACTQKGNLLRHIKL
B16: 46L_47C_49E_50I_52G_53F_54A_55C_67L_, Q9UKT9 (peptide)
chain: LCCEICGFACTQKGNLLRHIKL
B17: 46L_47G_49E_50I_52G_53F_54A_55C_67L_, Q9UKT9 (peptide)
chain: LGCEICGFACTQKGNLLRHIKL
B18: 46L_47I_49E_50I_52G_53F_54A_55C_67L_, Q9UKT9 (peptide)
chain: LICEICGFACTQKGNLLRHIKL

Target: T1, CRBN, Q96SW2
Assay: log2 fold change of degron read counts, EGFP-low vs EGFP+ sorted cells (limma voom), compound-induced degradation; higher = more compound-induced degradation of the degron-EGFP fusion; degrons are variants of IKZF1/3 zinc finger 2; compound dose not given here
Conditions: Jurkat, 18 h
Method: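 Pooled library of 8380 IKZF3 ZF2 degron mutants (positions 146-167 varied within the IKZF3 130-189 degron; only the varied core is printed, flanks not printed) fused to EGFP with IRES-mCherry, lentivirally expressed in Jurkat cells. mCherry+ cells were treated with one IMiD compound for 18 h (dose not stated) and FACS-sorted into EGFP-low and EGFP+ populations. Degron sequences were counted by NGS, and log2FC (EGFP-low vs EGFP+) was estimated by limma voom over 3 biological replicates.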

[1] = compound: compound 19 (5-tert-butyl-thalidomide)
[2] = compound: compound 22 (5-morpholino-thalidomide)
[3] = compound: compound 33 (diphenyl IMiD analogue)
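Also: pooled lentiviral library of zinc finger degron-EGFP fusions in mCherry-positive Jurkat cells, FACS-sorted after compound exposure, with degron abundance counted by next-generation sequencing.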

| Sequence | log2 fold change of degron read counts [1] | log2 fold change of degron read counts [2] | log2 fold change of degron read counts [3] | log2 fold change of degron read counts (compound: thalidomide) |
| --- | --- | --- | --- | --- |
| B1 | 0.105 | -2.17 | -1.89 | -0.0845 |
| B2 | 0.913 | 2.56 | 2.86 | 3.22 |
| B3 | 3.18 | 2.58 | 2.74 | 2.27 |
| B4 | 3.48 | 2.64 | 1.18 | 1.14 |
| B5 | 3.66 | 2.38 | 1.15 | 1.07 |
| B6 | 2.88 | 1.44 | 0.527 | 0.564 |
| B7 | -1.41 | -1.1 | -0.521 | -1.39 |
| B8 | -1.67 | -1.99 | 0.837 | 0.0765 |
| B9 | -0.0173 | -0.578 | -0.261 | -0.106 |
| B10 | 2.27 | 1.95 | 1.57 | 3.4 |
| B11 | 2.2 | 2.05 | 0.991 | 1.15 |
| B12 | 3.1 | 2.3 | 0.347 | 0.922 |
| B13 | 3.17 | 3.5 | 2.65 | 1.71 |
| B14 | 2.64 | 3.24 | 2.31 | 1.06 |
| B15 | 0.666 | -1.22 | 0.464 | 1.55 |
| B16 | 1.77 | 1.67 | 1 | 1.51 |
| B17 | 0.464 | -0.188 | -0.784 | -0.556 |
| B18 | 0.692 | 2.24 | 1.68 | 2.74 |
